Potency and affinity values are given separately. Results filed as inconclusive are left out. Active and inactive are the calls of the source. Unless noted, no rule for the calls is given here.
Key:
[1] = cytotoxicity in PAX8-dependent RMG-1 cells, dose response, cell-based, cherry-pick (AID 687029;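 active = signal drop whose fitted half-maximal concentration is at most twice the top valid dose, in every test run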;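 also: cells exposed to compound for 96 hours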)
[2] = cytotoxicity in IOSE-T80 ovarian epithelial cells, dose response, selectivity assay for PAX8 inhibitor project, cell-based, cherry-pick (AID 687032;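 active = fitted half-maximal concentration for viability loss no higher than twice the top valid dose, in every repeat run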;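 also: cells exposed to compound for 96 h before reading; 0% = neutral control wells and -100% = 2 µM mitoxantrone kill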)
[3] = inhibitors of CMV-promoter luciferase reporter, dose response, counter-screen for Pax8 inhibitor project, cell-based, HEK293, luminescence, dry powder (AID 743020;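 active = signal-lowering compounds whose fitted half-maximal concentration is at or below twice the top tested dose in every run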;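 also: HEK293 cells stably expressing the CMV luciferase reporter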)
[4] = non-specific cell cytotoxicity, dose response, cytotoxicity control for PAX8 inhibitor project, plate reader, dry powder samples (AID 743021)
[5] = IGROV1 ovarian cancer cell cytotoxicity, dose response, PAX8 inhibitor project, plate reader, dry powder samples (AID 743043);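 also: more negative means fewer viable cells or more cytotoxicity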
[6] = NIH:OVCAR-3 ovarian cancer cell cytotoxicity, dose response, PAX8 inhibitor project, plate reader, dry powder samples (AID 743044); settings: max activity: at 35 µM, hits give low values unless noted
[7] = IOSE-T80 ovarian epithelial cell cytotoxicity, dose response, cytotoxicity control for PAX8 inhibitor project, plate reader, dry powder samples (AID 743045);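 also: 0% = neutral control median and -100% = positive control median; more negative values mean more cell killing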
[8] = A2780 ovarian cancer cell cytotoxicity, dose response, cytotoxicity control, plate reader, dry powder samples (AID 743046);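 also: 0% = neutral control wells and -100% = cytotoxic reference compound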
[9] = cytotoxicity in OVCAR8 ovarian cancer cells, dose response, PAX8 project, cell-based, plate reader, dry powder samples (AID 743197)

Measured: max activity

C[C@H](CO)N1C[C@H](C)[C@H](CN(C)Cc2ccc(C(F)(F)F)cc2)OCCCC[C@H](C)Oc2ccc(NC(=O)c3ccccc3)cc2C1=O
inactive: [1] | [2] | [3] | [4] | [5] | [6] -59.7% | [7] | [8]

Cc1ccc(S(=O)(=O)N(C)C[C@@H]2OCCCC[C@H](C)Oc3ccc(NS(=O)(=O)c4ccc(F)cc4)cc3C(=O)N([C@H](C)CO)C[C@H]2C)cc1
inactive: [1] | [2] | [3] | [4] | [5] | [6] -6.55% | [7] | [8]

C[C@@H]1CN([C@@H](C)CO)C(=O)c2cc(NC(=O)Nc3ccc(C(F)(F)F)cc3)ccc2O[C@@H](C)CCCCO[C@@H]1CN(C)Cc1ccccc1
inactive: [1] | [2] | [3] | [4] | [5] | [6] -20.5% [at 16 µM, hits give low values] | [7] | [8]

CCCC#Cc1ccc([C@H]2[C@H]3CN(S(=O)(=O)Cc4ccccc4)CCCCN3[C@H]2CO)cc1
inactive: [1] | [2] | [3] | [4] | [5] | [6] -34.3% | [7] | [8]

C[C@@H]1CCCCO[C@@H](CN(C)S(=O)(=O)c2cccs2)[C@H](C)CN([C@H](C)CO)C(=O)c2cc(NC(=O)Nc3ccc(C(F)(F)F)cc3)ccc2O1
inactive: [1] | [2] | [3] | [4] | [5] | [6] 9.36% [at 2.1 µM, hits give low values] | [7] | [8]

Cc1ccc(S(=O)(=O)Nc2ccc3c(c2)C(=O)N([C@@H](C)CO)C[C@H](C)[C@H](CN(C)Cc2ccc(C(F)(F)F)cc2)OCCCC[C@@H](C)O3)cc1
inactive: [1] | [2] | [3] | [4] | [5] | [6] 9.21% | [7] | [8]

Cc1ccc(S(=O)(=O)Nc2ccc3c(c2)C(=O)N([C@@H](C)CO)C[C@H](C)[C@@H](CN(C)Cc2ccc(Cl)c(Cl)c2)OCCCC[C@@H](C)O3)cc1
inactive: [1] | [2] | [3] | [4] | [5] | [6] -5.1% [at 16 µM, hits give low values] | [7] | [8]

O=C(C[C@H]1C[C@@H]2c3cc(NS(=O)(=O)c4ccc(F)cc4)ccc3O[C@@H]2[C@@H](CO)O1)NCc1ccc(-c2ccccc2)cc1
inactive: [1] | [2] | [3] | [4] | [5] | [6] -28.3% | [7] | [8]

COc1ccc(S(=O)(=O)Nc2ccc3c(c2)C(=O)N([C@H](C)CO)C[C@@H](C)[C@H](CN(C)S(=O)(=O)c2ccc(F)cc2)OCCCC[C@H](C)O3)cc1
inactive: [1] | [2] | [3] | [4] | [5] | [6] -24.5% | [7] | [8]

C[C@@H]1CCCCO[C@H](CN(C)S(=O)(=O)c2ccc(Cl)cc2)[C@@H](C)CN([C@@H](C)CO)C(=O)c2cc(NC(=O)CCC(F)(F)F)ccc2O1
inactive: [1] | [2] | [3] | [4] | [5] | [6] 17.2% [at 2.1 µM, hits give low values] | [7] | [8] | [9]

C[C@@H]1CN([C@H](C)CO)S(=O)(=O)c2ccc(C#Cc3ccncc3)cc2O[C@H]1CN(C)C(=O)Nc1ccc2c(c1)OCO2
inactive: [1] | [2] | [3] | [4] | [5] | [6] -26.8% [at 16 µM, hits give low values] | [7] | [8] | [9]

C[C@@H]1CN([C@@H](C)CO)C(=O)c2c(c3ccccc3n2C)-c2ccccc2CO[C@H]1CN(C)S(=O)(=O)c1cccc(F)c1
inactive: [1] | [2] | [3] | [4] | [5] | [6] -19.9% [at 16 µM, hits give low values] | [7] | [8]

C[C@@H]1CN([C@H](C)CO)C(=O)c2cc(NS(=O)(=O)c3ccc(F)cc3)ccc2O[C@@H]1CN(C)Cc1ccc(C(F)(F)F)cc1
inactive: [1] | [2] | [3] | [4] | [5] | [6] -4.85% | [7] | [8] | [9]

CN1c2ccc(-c3ccc(C#N)cc3)cc2[C@@H]2[C@@H](CCN2C(=O)NC2CCCCC2)[C@@H]1CO
inactive: [1] | [2] | [3] | [4] | [5] | [6] -6.17% [at 4.2 µM, hits give low values] | [7] | [8] | [9]

COc1ccc(S(=O)(=O)Nc2ccc3c(c2)CC(=O)N([C@H](C)CO)C[C@H](C)[C@@H](CN(C)Cc2ccc(-c4ccccc4)cc2)O3)cc1
inactive: [1] | [2] | [3] | [4] | [5] | [6] 36.7% [at 2.1 µM, hits give low values] | [7] | [8] | [9]

C[C@@H]1CN([C@H](C)CO)C(=O)c2cc(NC(=O)c3ccccc3)ccc2O[C@@H](C)CCCCO[C@H]1CN(C)Cc1ccc(C(F)(F)F)cc1
inactive: [1] | [2] | [3] | [4] | [5] | [6] -5.41% [at 0.5 µM, hits give low values] | [7] | [8] | [9]

C[C@@H]1CCCCO[C@H](CN(C)C(=O)c2ccccc2)[C@@H](C)CN([C@@H](C)CO)C(=O)c2cc(NC(=O)Nc3ccc(C(F)(F)F)cc3)ccc2O1
inactive: [1] | [2] | [3] | [4] | [5] | [6] 20.2% [at 2.1 µM, hits give low values] | [7] | [8] | [9]

C[C@H]1CCCCO[C@@H](CN(C)Cc2ccc(C(F)(F)F)cc2)[C@@H](C)CN([C@@H](C)CO)C(=O)c2cc(NS(=O)(=O)c3cccs3)ccc2O1
inactive: [1] | [2] | [3] | [4] | [5] | [6] -8.06% [at 4.2 µM, hits give low values] | [7] | [8] | [9]

COc1ccc(S(=O)(=O)N2CCCCN3[C@H](C2)[C@@H](c2ccc(C#CC(C)C)cc2)[C@@H]3CO)cc1
inactive: [1] | [2] | [3] | [4] | [5] | [6] 10.6% [at 8 µM, hits give low values] | [7] | [8] | [9]

C[C@H]1CCCCO[C@@H](CN(C)C(=O)c2ccccc2)[C@@H](C)CN([C@@H](C)CO)C(=O)c2cc(NC(=O)Nc3ccc(C(F)(F)F)cc3)ccc2O1
inactive: [1] | [2] | [3] | [4] | [5] | [6] 13.2% [at 1.1 µM, hits give low values] | [7] | [8] | [9]

C[C@@H]1CN([C@@H](C)CO)C(=O)c2cc(NS(=O)(=O)c3ccc(F)cc3)ccc2O[C@@H]1CN(C)Cc1ccc(C(F)(F)F)cc1
inactive: [1] | [2] | [3] | [4] | [5] | [6] -27.7% | [7] | [8]

O=C(C[C@@H]1C[C@H]2c3cc(NC(=O)Nc4ccc(C(F)(F)F)cc4)ccc3O[C@H]2[C@H](CO)O1)NCCc1ccccc1
inactive: [1] | [2] | [3] | [4] | [5] | [6] 13% | [7] | [8] | [9]

C[C@H](O)C#Cc1cnc2c(c1)C(=O)N([C@H](C)CO)C[C@H](C)[C@H](CN(C)Cc1ccc(-c3ccccc3)cc1)O2
inactive: [1] | [2] | [3] | [4] | [5] | [6] 9.01% [at 0.26 µM, hits give low values] | [7] | [8] | [9]

C[C@@H]1CCCCO[C@@H](CN(C)C(=O)Nc2ccc(C(F)(F)F)cc2)[C@H](C)CN([C@H](C)CO)C(=O)c2cc(NS(=O)(=O)c3ccccc3)ccc2O1
inactive: [1] | [2] | [3] | [4] | [5] | [6] 50.6% [at 8 µM, hits give low values] | [7] | [8]

C[C@@H]1CCCCO[C@@H](CN(C)Cc2ccc(Cl)c(Cl)c2)[C@H](C)CN([C@H](C)CO)C(=O)c2cc(NS(=O)(=O)c3ccccc3)ccc2O1
inactive: [1] | [2] | [3] | [4] | [5] | [6] 8.76% [at 1.95 µM, hits give low values] | [7] | [8] | [9]

CS(=O)(=O)N1C[C@@H]2N[C@H](C1)[C@@H]2c1ccc(-c2ccccc2)cc1
inactive: [1] | [2] | [3] | [4] | [5] | [6] 15.8% [at 1 µM, hits give low values] | [7] | [8]

C[C@@H]1CCCCO[C@H](CN(C)C(=O)NC2CCCCC2)[C@@H](C)CN([C@@H](C)CO)C(=O)c2cc(NC(=O)Nc3ccc(C(F)(F)F)cc3)ccc2O1
inactive: [1] | [2] | [3] | [4] | [5] | [6] 18.6% [at 2.1 µM, hits give low values] | [7] | [8] | [9]

Cc1cccc(-c2ccc([C@H]3[C@H](CO)N4CCCCN(S(=O)(=O)c5ccccc5C)C[C@@H]34)cc2)c1
inactive: [1] | [2] | [3] | [4] | [5] | [6] -11.5% | [7] | [8] | [9]
